Test results: PMC4336329 (PLoS ONE, 2015)
Out of some 310,000 compounds screened, about 14,000 (4.5%) showed an effect of 50% or more. Effects have a minus sign here. The full list was thinned out, with strong results kept by preference.
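Further: peak tail current of the secondary pulse compared with the same well before compound.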

The compounds below were run against human ether-à-go-go-related gene (hERG) potassium channel (human, UniProt Q12809) (assay: primary screen, population patch clamp on CHO cells stably expressing hERG; higher = less effect of the substance).
human ether-à-go-go-related gene (hERG) potassium channel, sequence (Q12809 whole entry, looked up): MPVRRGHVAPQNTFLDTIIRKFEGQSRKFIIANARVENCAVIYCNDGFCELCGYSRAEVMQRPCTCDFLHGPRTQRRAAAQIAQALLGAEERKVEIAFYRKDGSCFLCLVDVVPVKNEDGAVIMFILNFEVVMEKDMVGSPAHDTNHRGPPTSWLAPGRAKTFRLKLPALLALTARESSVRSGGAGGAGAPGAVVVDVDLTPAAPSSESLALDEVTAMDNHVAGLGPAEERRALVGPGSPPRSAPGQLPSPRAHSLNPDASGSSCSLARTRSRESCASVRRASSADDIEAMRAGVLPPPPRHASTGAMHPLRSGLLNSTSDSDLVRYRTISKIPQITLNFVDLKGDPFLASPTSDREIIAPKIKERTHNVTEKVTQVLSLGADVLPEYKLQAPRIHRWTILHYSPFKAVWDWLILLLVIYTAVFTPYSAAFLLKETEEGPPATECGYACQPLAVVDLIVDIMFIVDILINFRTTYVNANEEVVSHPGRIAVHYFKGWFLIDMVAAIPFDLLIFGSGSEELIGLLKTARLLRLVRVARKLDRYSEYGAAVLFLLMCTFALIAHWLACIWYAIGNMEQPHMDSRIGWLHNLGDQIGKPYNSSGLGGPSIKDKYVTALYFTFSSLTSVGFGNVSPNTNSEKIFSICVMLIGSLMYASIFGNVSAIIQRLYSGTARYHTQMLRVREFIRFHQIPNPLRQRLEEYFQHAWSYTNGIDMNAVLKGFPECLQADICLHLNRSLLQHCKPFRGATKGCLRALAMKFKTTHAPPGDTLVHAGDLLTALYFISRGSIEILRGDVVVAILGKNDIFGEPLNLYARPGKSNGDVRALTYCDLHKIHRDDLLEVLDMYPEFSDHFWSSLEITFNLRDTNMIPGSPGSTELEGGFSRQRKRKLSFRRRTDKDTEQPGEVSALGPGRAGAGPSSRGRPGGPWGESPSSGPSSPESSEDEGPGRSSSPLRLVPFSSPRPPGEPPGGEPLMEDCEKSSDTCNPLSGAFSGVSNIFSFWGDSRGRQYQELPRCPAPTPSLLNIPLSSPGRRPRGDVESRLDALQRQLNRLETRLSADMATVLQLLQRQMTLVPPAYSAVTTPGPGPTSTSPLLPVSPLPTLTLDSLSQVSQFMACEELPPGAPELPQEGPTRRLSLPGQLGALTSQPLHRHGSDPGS
`CCOC(=O)C1C(=O)NC(N2CCN(CC)CC2)=NC1c1ccccc1` (centres unmarked) was tested, and the “hERG current change (%, negative = inhibition) at 10uM” value was 16.8%. `O=C(Cc1ccccc1)Nc1ccc(C(=O)NCc2ccccc2)cc1` was tested, and the “hERG current change (%, negative = inhibition) at 10uM” value was 11.2%. With `COc1ccc([N+](=O)[O-])cc1NCc1cccc([N+](=O)[O-])c1` the “hERG current change (%, negative = inhibition) at 10uM” value was -62.6%. `COc1ccccc1NS(=O)(=O)c1cc(C)ccc1C` was tested, and the “hERG current change (%, negative = inhibition) at 10uM” value was 4.55%. With `O=c1c(-c2ccc(Br)cc2)coc2c(CN3CCOCC3)c(O)ccc12` the “hERG current change (%, negative = inhibition) at 10uM” value was -20.7%. In the case of `C/C(CC(=O)Nc1ccccn1)=N\NC(=O)Cc1cccc2ccccc12`, the “hERG current change (%, negative = inhibition) at 10uM” value is reported as 1.01%. `Cc1cccc(N=c2oc3cc(O)ccc3cc2C(N)=O)c1` was tested, and the “hERG current change (%, negative = inhibition) at 10uM” value was -17.3%. `Cc1cc(NC(=O)CSc2nc(-c3cccs3)nc3ccccc23)no1` was tested, and the “hERG current change (%, negative = inhibition) at 10uM” value was 14.7%. With `CCOc1ccccc1NC(=O)c1cccc(NC(=O)CC(c2ccccc2)c2ccccc2)c1` the “hERG current change (%, negative = inhibition) at 10uM” value was -67.1%. In the case of `Cl.c1cc(Nc2ncnc3sc4c(c23)CCC4)ccn1`, the “hERG current change (%, negative = inhibition) at 10uM” value is reported as 19.3%. For `Cc1ccc2nc(C)cc(N/N=C/c3cccc(O)c3)c2c1`, the “hERG current change (%, negative = inhibition) at 10uM” value was 12.4%. With `NC(=O)COc1ccc(-n2cnnn2)cc1` the “hERG current change (%, negative = inhibition) at 10uM” value was 32.4%. With `COc1cc2ncnc(NCc3ccc(C)o3)c2cc1OC` the “hERG current change (%, negative = inhibition) at 10uM” value was -11.5%. In the case of `O=C(CN1CCN(C(=O)c2cccc(S(=O)(=O)N3CCCC3)c2)CC1)Nc1ccccc1Cl`, the “hERG current change (%, negative = inhibition) at 10uM” value is reported as -66.8%. For `CSCCC(NC(=O)COc1ccccc1)C(=O)N1CCN(c2ccccc2)CC1` (centres unmarked), the “hERG current change (%, negative = inhibition) at 10uM” value was -51.9%. For `Cc1ccccc1CN1CCC(Oc2ccc(C(=O)N3CCCC3)cc2)CC1`, the “hERG current change (%, negative = inhibition) at 10uM” value was -13.7%. For `c1cncc(-c2cn(C[C@H]3CC[C@@H]([C@@H]4CC[C@H](Cn5cc(-c6cccnc6)nn5)O4)O3)nn2)c1`, the “hERG current change (%, negative = inhibition) at 10uM” value was -58.5%. For `COc1ccccc1-c1nnc(NC(=O)C2=COCCO2)o1`, the “hERG current change (%, negative = inhibition) at 10uM” value was 14.3%. In the case of `COc1ccc([N+](=O)[O-])cc1NS(=O)(=O)c1ccccc1`, the “hERG current change (%, negative = inhibition) at 10uM” value is reported as 8.94%. For `Cc1c(C(=O)N2CCN(c3ccccc3F)CC2)sc2nc(-c3ccccc3)cn12`, the “hERG current change (%, negative = inhibition) at 10uM” value was -14.1%. For `CCCCNC(=O)c1cc([N+](=O)[O-])[nH]n1`, the “hERG current change (%, negative = inhibition) at 10uM” value was 19.1%. With `COc1ccccc1N1C(=O)CC(N2CCN(c3ccc(F)cc3)CC2)C1=O` (centres unmarked) the “hERG current change (%, negative = inhibition) at 10uM” value was -1.99%. For `COc1cccc(-c2nc(CS(=O)(=O)CC(=O)NCCCN3CCN(C)CC3)c(C)o2)c1`, the “hERG current change (%, negative = inhibition) at 10uM” value was 3.5%. `Cc1oncc1C(=O)NC(C)C` was tested, and the “hERG current change (%, negative = inhibition) at 10uM” value was -3.53%. In the case of `O=C1CC2(CCN(C(=O)c3ccccc3Cl)CC2)Oc2ccccc21`, the “hERG current change (%, negative = inhibition) at 10uM” value is reported as -72.7%. `CCc1ccc(OCCOCCN2CCN(C)CC2)cc1.O=C(O)C(=O)O` was tested, and the “hERG current change (%, negative = inhibition) at 10uM” value was 4.8%.
